Test results: PubChem BioAssay AID463173 (ICCB-Longwood Screening Facility, Harvard Medical School, 2010)
Among all 52,000 compounds or so, about 1,700 (3.3%) were called active. The sample holds actives, similar compounds and a random draw of the others, so the mix is not that of the screen. A number with no mark means an inactive call. Cut-off read from the data, not from the text of the source: active = survival mostly below about 52% (no sharp cut-off); inactive = mostly above about 56%.

test system: Wild type; test: growth inhibition of S. aureus wild type versus tarO mutant, primary screen, teichoic acid synthesis inhibitors, RN4220, OD600 (AID 463173); conditions: S. aureus RN4220 wild type/DeltatarO growth, OD600, 18 h, active compounds read low, screened at 18.75 µg/mL (by protocol)

**Q.** `CCCCOC(=O)c1ccc(NC(=O)c2cc(=O)c3ccccc3o2)cc1` was tested. Which survival did it give?
**A.** 93%

**Q.** Which survival does the source give for `CCCCN(C)C(=O)CSc1nc2ccccc2nc1Cc1ccc(C)cc1` here?
**A.** 0% (active)

**Q.** Which survival does the source give for `CC(C)(C)OC(=O)N1CCC(c2c(C(=O)NCc3cccc(Cl)c3)cnn2-c2ccc(F)cc2)CC1` here?
**A.** 78%

**Q.** `COc1ccc(NC(=O)CSc2nc3ccccc3nc2N2CCOCC2)c(OC)c1` was tested. Which survival did it give?
**A.** 65%

**Q.** With `O=C(CSc1nc2ccsc2c(=O)n1-c1ccc(Br)cc1)NCc1ccc(Cl)cc1` as the compound, how does the survival read?
**A.** 81%

**Q.** With `O=C(CCSCc1ccc(Cl)cc1)NCc1ccc(F)cc1Cl` as the compound, how does the survival read?
**A.** 79%

**Q.** Which survival does the source give for `O=C1CC(c2ccccc2)Cc2[nH]c(=O)c(C(=O)Nc3cccc(Cl)c3)cc21` (centres undefined) here?
**A.** 0% (active)

**Q.** For `CC(=O)c1cccc(NC(=O)CCn2nc(C)c(S(=O)(=O)N3CCCCC3)c2C)c1`, which survival is on record?
**A.** 159%

**Q.** With `Cc1ccc([N+](=O)[O-])cc1NC(=O)CN(c1ccccc1)S(=O)(=O)N(C)C` as the compound, how does the survival read?
**A.** 69%

**Q.** `O=C(/C=C/c1ccccc1)N1CCN(CCN2C(=O)C3C4C=CC(C4)C3C2=O)CC1` (centres undefined) was tested. Which survival did it give?
**A.** 124%

**Q.** How did the survival turn out when `Cc1cccc(N2CCN(C(c3ccc(F)cc3)c3nnc(-c4ccccc4)o3)CC2)c1C` (centres undefined) was run?
**A.** 28%

**Q.** Which survival does the source give for `Cc1cc2ncn(CCCCOc3ccccc3)c2cc1C` here?
**A.** 20% (active)

**Q.** `Cc1ccc(C)c(NC(=O)C(Cc2ccccc2)n2cccc2)c1` (centres undefined) was tested. Which survival did it give?
**A.** 134%

**Q.** `CCc1ccc(NC(=O)Cn2c(=O)n(Cc3ccco3)c(=O)c3oc4ccccc4c32)cc1` was tested. Which survival did it give?
**A.** 87%

**Q.** `CCCc1nn2c(=O)cc(COC(=O)c3ccc(NC(=O)COc4ccc(F)cc4)cc3)nc2s1` was tested. Which survival did it give?
**A.** 10% (active)

**Q.** For `Cc1ccc(Cl)cc1N1CCN(C(=O)c2ccc3nc(N4CCC(C)CC4)sc3c2)CC1`, which survival is on record?
**A.** 16%

**Q.** `Cn1c(C(=O)NCc2ccc(F)cc2)cc2cc(S(=O)(=O)N3CCCCC3)ccc21` was tested. Which survival did it give?
**A.** 131%

**Q.** For `CCCOc1ccc(-c2nc(N3CCCCC3)c3ccccc3n2)cc1`, which survival is on record?
**A.** 0% (active)

**Q.** `CC(C)Oc1ccc(CNC(=O)c2ccc3c(c2)N(C)C(=O)C2CCCCN32)cc1` (centres undefined) was tested. Which survival did it give?
**A.** 10% (active)

**Q.** `O=C(c1ccc2c(c1)N(Cc1cccc(Cl)c1)C(=O)c1ccccc1S2(=O)=O)N1CCc2ccccc21` was tested. Which survival did it give?
**A.** -3% (active)

**Q.** With `COc1ccc(CC2C(=O)Nc3ccc(Br)cc32)cc1OC` (centres undefined) as the compound, how does the survival read?
**A.** 75%

**Q.** With `Cc1cc(C)n(-c2nc3ccccc3nc2Nc2ccc(Cl)c(Cl)c2)n1` as the compound, how does the survival read?
**A.** 1% (active)

**Q.** Which survival does the source give for `CC(=O)c1cccc(NC(=O)CSc2nc3ccccc3nc2Cc2ccc(F)cc2)c1` here?
**A.** 73%

**Q.** `Cc1ccc(-n2ncc3c(NCCCc4ccccc4)ncnc32)cc1` was tested. Which survival did it give?
**A.** 69%

**Q.** Which survival does the source give for `Cc1ccc2c(c1)c1c3n2CCN(C(=O)c2cccc(C(F)(F)F)c2)C3CCC1` (centres undefined) here?
**A.** 5% (active)

**Q.** For `CCN1CCC(N(Cc2cccc(OC)c2)C(=O)Nc2cccc(C(F)(F)F)c2)CC1`, which survival is on record?
**A.** 66%

**Q.** How did the survival turn out when `NC(=O)c1cc2n(n1)C(C(F)(F)F)CC(c1ccc(Cl)cc1)N2` (centres undefined) was run?
**A.** 116%

**Q.** Which survival does the source give for `COc1ccc(S(=O)(=O)N2CCC(n3c(C)nc4cccnc43)CC2)cc1Cl` here?
**A.** 131%

**Q.** How did the survival turn out when `COc1ccc(N2CCN(C(=O)CN(c3cccc(C(F)(F)F)c3)S(C)(=O)=O)CC2)cc1` was run?
**A.** 110%

**Q.** With `COCCNC(=O)C(=O)NCC(c1ccc2c(c1)OCO2)N1CCOCC1` (centres undefined) as the compound, how does the survival read?
**A.** -3% (active)

**Q.** `CC1(C)CC(=O)c2cc(-c3nc(-c4ccc(Cl)cc4)cs3)c(=O)n(-c3ccc(Cl)cc3)c2C1` was tested. Which survival did it give?
**A.** 67%

**Q.** For `Cc1c(Cl)cccc1-n1ncc(C(=O)N2CCN(C)CC2)c1C1CCN(C(=O)OC(C)(C)C)CC1`, which survival is on record?
**A.** 87%

**Q.** Which survival does the source give for `O=C(Nc1c(Cl)cccc1Cl)c1cc(-c2ccc3c(c2)OCO3)on1` here?
**A.** 82%

**Q.** With `Nc1nonc1-c1nc2ccccc2n1Cc1cccc(Cl)c1` as the compound, how does the survival read?
**A.** 87%

**Q.** How did the survival turn out when `Cn1nnc2c(N3CCN(c4ccc(F)cc4)CC3)ncnc21` was run?
**A.** 80%

**Q.** Which survival does the source give for `Cc1cn2c(=O)cc(COC(=O)c3ccc(NC(=O)C(C)Oc4ccccc4)cc3)nc2s1` (centres undefined) here?
**A.** 0% (active)

**Q.** For `CCOC(=O)c1cc(-c2ccccc2)n(CC(=O)Nc2cc(Cl)c(OC)cc2OC)c1C`, which survival is on record?
**A.** 128%

**Q.** With `COC(=O)c1ccc(NC(=O)CCCC(=O)OCC(=O)c2ccc(Cl)cc2)cc1` as the compound, how does the survival read?
**A.** 87%

**Q.** How did the survival turn out when `CCn1nc(-c2ccccc2)c(-c2ccccc2)c(C(=O)Nc2ccc(NC(C)=O)cc2)c1=O` was run?
**A.** 88%

**Q.** With `COc1ccc(NC(=O)Cn2c(=O)n(CCC(=O)NCCc3ccc(OC)c(OC)c3)c(=O)c3ccccc32)cc1Cl` as the compound, how does the survival read?
**A.** 92%

**Q.** `CCc1c(C)nc2nncn2c1Nc1cccc(C)c1` was tested. Which survival did it give?
**A.** 91%

**Q.** For `CCn1cc(S(=O)(=O)c2cc(C)cc(C)c2)c(=O)c2cc(F)c(N3CCCC3)cc21`, which survival is on record?
**A.** 129%

**Q.** Which survival does the source give for `COc1ccccc1Cc1nc2ccccc2nc1SCC(=O)Nc1cc(Cl)ccc1OC` here?
**A.** 89%

**Q.** How did the survival turn out when `Cc1ccc(NS(=O)(=O)c2ccc3c(c2)NC(=O)CCS3)cc1C` was run?
**A.** 63%

**Q.** For `CC(C)(C)OC(=O)N1CCC(c2nnc(SCc3ccccc3)o2)CC1`, which survival is on record?
**A.** 83%

**Q.** With `O=C(CSC1=Nc2ccccc2C2=NC(Cc3ccccc3)C(=O)N12)Nc1cccc(Cl)c1` (centres undefined) as the compound, how does the survival read?
**A.** 76%

**Q.** `CCCN(C(=O)c1c(C)oc2ncn(CC(C)C)c(=O)c12)c1ccccc1C` was tested. Which survival did it give?
**A.** 59%

**Q.** How did the survival turn out when `COc1ccc(-c2cnc(C)o2)cc1S(=O)(=O)Nc1ccc(C)c(F)c1` was run?
**A.** 60%

**Q.** `COC(=O)c1cc2c(ccn2-c2ccc(F)cc2)n1Cc1ccccc1` was tested. Which survival did it give?
**A.** 88%
